Results from PubChem BioAssay AID1159580 (chemical genetic matrix, 2015).
Hit rate of the full screen: of about 5,500 compounds, about 2,000 (36%) were called active. Another 18% or so got no clear call; they are omitted. Rule as the data show it: active = normalized growth mostly below about 0.91 (no sharp cut-off); inconclusive = no clear call, values can overlap the other calls; inactive = mostly above about 0.92. Some of the results follow.

Experiment: chemical genetic growth profiling, strain panel (AID 1159580);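 also: tested at 20 µM; growth read once vehicle control cultures reached saturation at 30 °C; 1 = growth at the plate median or of vehicle wells; lower values mean less growth of the strain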
Settings: S. cerevisiae deletion strains, growth OD

Measured: normalized growth

C#Cc1cccc(N=Cc2cc(Cl)cc(Br)c2O)c1
active: locus YAR019C, strain CDC15, active compounds read low 0.101 | locus YBL105C, strain PKC1, active compounds read low 0.0988 | locus YBR135W, strain CKS1, active compounds read low 0.128 | locus YBR136W, strain MEC1, active compounds read low 0.107 | locus YBR160W, strain CDC28, active compounds read low 0.134 | locus YDL017W, strain CDC7, active compounds read low 0.1 | locus YDL028C, strain MPS1, active compounds read low 0.108 | locus YDL101C, strain DUN1, active compounds read low 0.165 | locus YDL108W, strain KIN28, active compounds read low 0.122 | locus YDL214C, strain PRR2, active compounds read low 0.103 | locus YDR052C, strain DBF4, active compounds read low 0.451 | locus YDR054C, strain cdc34, active compounds read low 0.482 | locus YDR226W, strain ADK1, active compounds read low 0.534 | locus YDR477W, strain SNF1, active compounds read low 0.117 | locus YER123W, strain YCK3, active compounds read low 0.112 | locus YER133W, strain GLC7, active compounds read low 0.114 | locus YFL009W, strain cdc4, active compounds read low 0.108 | locus YFL029C, strain CAK1, active compounds read low 0.0962 | locus YFR003C, strain YPI1, active compounds read low 0.11 | locus YFR019W, strain FAB1, active compounds read low 0.107 | locus YFR028C, strain CDC14, active compounds read low 0.104 | locus YGR040W, strain KSS1, active compounds read low 0.13 | locus YGR052W, strain FMP48, active compounds read low 0.127 | locus YGR092W, strain DBF2, active compounds read low 0.114 | locus YHR030C, strain SLT2, active compounds read low 0.127 | locus YHR079C, strain IRE1, active compounds read low 0.125 | locus YHR082C, strain KSP1, active compounds read low 0.157 | locus YHR205W, strain SCH9, active compounds read low 0.021 | locus YIL147C, strain SLN1, active compounds read low 0.112 | locus YJL095W, strain BCK1, active compounds read low 0.135 | locus YJL128C, strain PBS2, active compounds read low 0.257 | locus YJL157C, strain FAR1, active compounds read low 0.0902 | locus YJR016C, strain ILV3, active compounds read low 0.103 | locus YJR066W, strain TOR1 (second series), active compounds read low 0.109 | locus YJR066W, strain TOR1, active compounds read low 0.137 | locus YKL048C, strain ELM1, active compounds read low 0.129 | locus YKL067W, strain YNK1, active compounds read low 0.109 | locus YKL101W, strain HSL1, active compounds read low 0.128 | locus YKL193C, strain SDS22, active compounds read low 0.108 | locus YKL203C, strain TOR2, active compounds read low 0.113 | locus YLR113W, strain HOG1, active compounds read low 0.132 | locus YLR133W, strain CKI1, active compounds read low 0.106 | locus YLR403W, strain SFP1, active compounds read low 0.0146 | locus YML070W, strain DAK1, active compounds read low 0.13 | locus YMR001C, strain CDC5, active compounds read low 0.0999 | locus YMR205C, strain PFK2 (second series), active compounds read low 0.12 | locus YMR277W, strain FCP1, active compounds read low 0.108 | locus YNL006W, strain LST8, active compounds read low 0.0957 | locus YNL020C, strain ARK1, active compounds read low 0.11 | locus YNL161W, strain CBK1, active compounds read low 0.107 | locus YNL183C, strain NPR1, active compounds read low 0.156 | locus YNL207W, strain RIO2, active compounds read low 0.119 | locus YNL222W, strain SSU72, active compounds read low 0.095 | locus YNL307C, strain MCK1 (second series), active compounds read low 0.114 | locus YOL078W, strain AVO1, active compounds read low 0.104 | locus YOL136C, strain PFK27, active compounds read low 0.1 | locus YOR061W, strain CKA2, active compounds read low 0.115 | locus YOR119C, strain RIO1, active compounds read low 0.11 | locus YOR231W, strain MKK1, active compounds read low 0.119 | locus YOR329C, strain SCD5, active compounds read low 0.0917 | locus YPL031C, strain PHO85, active compounds read low 0.116 | locus YPL153C, strain RAD53, active compounds read low 0.127 | locus YPL204W, strain HRR25, active compounds read low 0.13 | locus YPL209C, strain IPL1, active compounds read low 0.102 | locus YPL256C, strain CLN2, active compounds read low 0.16 | locus YPR025C, strain CCL1, active compounds read low 0.101 | strain NNK1, active compounds read low 0.108 | strain TSCII, active compounds read low 0.102

O=C(NCC1CCCCN1)c1cc(OCC(F)(F)F)ccc1OCC(F)(F)F (stereo not given)
inactive: locus YAL040C, strain CLN3, active compounds read low 0.988 | locus YCL061C, strain MRC1 (second series), active compounds read low 1 | locus YDR150W, strain NUM1, active compounds read low 1.01 | locus YDR363W, strain ESC2, active compounds read low 1.01 | locus YER002W, strain NOP16, active compounds read low 0.987 | locus YGR229C, strain SMI1, active compounds read low 1.03 | locus YNL175C, strain NOP13, active compounds read low 0.989 | locus YNL197C, strain WHI3, active compounds read low 0.986 | locus YNL224C, strain SQS1, active compounds read low 1.04 | locus YNL322C, strain KRE1, active compounds read low 0.995 | locus YOR083W, strain WHI5 (second series), active compounds read low 1.01 | locus YPL241C, strain CIN2, active compounds read low 0.998
